Results from PubChem BioAssay AID1159580 (chemical genetic matrix, 2015).
“And” between values parts separate entries of the source, which are not always exact repeats. Equal values may be shown once. Among all 5,500 compounds or so, about 2,000 (36%) were called active. Roughly 18% stayed inconclusive and do not appear here. Rule as the data show it: active = normalized growth mostly below about 0.91 (no sharp cut-off); inconclusive = no clear call, values can overlap the other calls; inactive = mostly above about 0.92. The list shows a part of the results.

Assay: chemical genetic growth profiling, strain panel (AID 1159580);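 also: tested at 20 µM; growth read once vehicle control cultures reached saturation at 30 °C; 1 = growth at the plate median or of vehicle wells; lower values mean less growth of the strain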
Conditions: S. cerevisiae deletion strains, growth OD

Measured: normalized growth

C[C@]12C=CC(=O)C=C1CCC1C2C(=O)C[C@@]2(C)C1CC[C@]2(O)C(=O)CO (stereo not given in full)
inactive: locus YAL013W, strain DEP1, stronger effect = lower value 0.992 | locus YAL021C, strain ccr4, stronger effect = lower value 1.03 | locus YAL026C, strain drs2, stronger effect = lower value 1.02 | locus YAL030W, strain snc1, stronger effect = lower value 0.997 | locus YBL061C, strain skt5, stronger effect = lower value 0.992 | locus YBR009C, strain hhf1, stronger effect = lower value 1.01 | locus YBR021W, strain FUR4, stronger effect = lower value 0.985 | locus YBR023C, strain chs3, stronger effect = lower value 1.01 | locus YBR171W, strain sec66, stronger effect = lower value 0.979 | locus YBR229C, strain ROT2, stronger effect = lower value 0.954 | locus YBR231C, strain swc5, stronger effect = lower value 1.01 | locus YBR279W, strain paf1, stronger effect = lower value 1 | locus YCL011C, strain gbp2, stronger effect = lower value 1 | locus YCL016C, strain dcc1, stronger effect = lower value 1.01 | locus YCL029C, strain bik1, stronger effect = lower value 0.978 | locus YCL061C, strain MRC1, stronger effect = lower value 1 | locus YCL069W, strain vba3, stronger effect = lower value 0.996 | locus YCR088W, strain abp1, stronger effect = lower value 0.989 | locus YDL005C, strain med2, stronger effect = lower value 0.981 | locus YDL035C, strain GPR1, stronger effect = lower value 0.981 | locus YDL040C, strain nat1, stronger effect = lower value 0.995 | locus YDL074C, strain BRE1, stronger effect = lower value 0.965 | locus YDL101C, strain DUN1, stronger effect = lower value 0.985 | locus YDL134C, strain PPH21, stronger effect = lower value 0.992 | locus YDL185W, strain tfp1, stronger effect = lower value 0.983 | locus YDL192W, strain arf1, stronger effect = lower value 0.997 | locus YDR001C, strain nth1, stronger effect = lower value 1 | locus YDR069C, strain doa4, stronger effect = lower value 0.98 | locus YDR101C, strain arx1, stronger effect = lower value 0.991 | locus YDR137W, strain rgp1, stronger effect = lower value 1.01 | locus YDR150W, strain NUM1, stronger effect = lower value 0.987 | locus YDR159W, strain sac3, stronger effect = lower value 1.01 | locus YDR162C, strain NBP2, stronger effect = lower value 0.992 | locus YDR195W, strain ref2 0.916 | locus YDR297W, strain sur2, stronger effect = lower value 0.989 | locus YDR318W, strain mcm21, stronger effect = lower value 0.996 | locus YDR334W, strain swr1, stronger effect = lower value 0.999 | locus YDR335W, strain msn5, stronger effect = lower value 0.997 | locus YDR388W, stronger effect = lower value 0.986 | locus YDR392W, strain spt3, stronger effect = lower value 1.05 | locus YDR502C, strain sam2, stronger effect = lower value 0.989 | locus YEL003W, strain gim4, stronger effect = lower value 1 | locus YEL037C, strain rad23, stronger effect = lower value 0.996 | locus YEL061C, strain CIN8 (second series), stronger effect = lower value 0.997 | locus YEL061C, strain CIN8, stronger effect = lower value 0.985 | locus YER015W, strain faa2, stronger effect = lower value 0.996 | locus YER016W, strain bim1, stronger effect = lower value 1.01 | locus YER110C, stronger effect = lower value 0.966 | locus YER111C, strain swi4, stronger effect = lower value 0.981 | locus YER155C, strain BEM2 (second series), stronger effect = lower value 0.973 | locus YER155C, strain BEM2, stronger effect = lower value 1 | locus YER167W, strain BCK2, stronger effect = lower value 0.991 | locus YFR010W, strain ubp6, stronger effect = lower value 0.984 | locus YGL078C, strain dbp3, stronger effect = lower value 0.984 | locus YGL086W, strain mad1, stronger effect = lower value 0.995 | locus YGL167C, strain pmr1, stronger effect = lower value 0.991 | locus YGL173C, strain kem1, stronger effect = lower value 0.994 | locus YGL227W, strain vid30, stronger effect = lower value 0.999 | locus YGL240W, strain doc1, stronger effect = lower value 0.978 | locus YGL248W, strain PDE1, stronger effect = lower value 0.978 | locus YGL253W, strain hxk2, stronger effect = lower value 0.992 | locus YGR078C, strain PAC10, stronger effect = lower value 0.988 | locus YGR135W, strain pre9, stronger effect = lower value 0.997 | locus YGR252W, strain gcn5, stronger effect = lower value 0.95 | locus YHR013C, strain ard1, stronger effect = lower value 0.999 | locus YHR027C, strain rpn1, stronger effect = lower value 1 | locus YHR030C, strain SLT2, stronger effect = lower value 0.997 and 1.02 | locus YHR079C, strain IRE1 (second series), stronger effect = lower value 0.998 | locus YHR079C, strain IRE1, stronger effect = lower value 1.05 | locus YHR094C, strain hxt1, stronger effect = lower value 0.988 | locus YHR129C, strain ARP1, stronger effect = lower value 0.963 | locus YHR142W, strain chs7, stronger effect = lower value 0.972 | locus YHR200W, strain rpn10, stronger effect = lower value 0.986 | locus YIL066C, strain RNR3, stronger effect = lower value 0.98 | locus YIL073C, strain SPO22, stronger effect = lower value 1.01 | locus YIL125W, strain kgd1, stronger effect = lower value 0.993 | locus YIR030C, strain dcg1, stronger effect = lower value 0.987 | locus YJL092W, strain hpr5, stronger effect = lower value 1 | locus YJL095W, strain BCK1 (second series), stronger effect = lower value 1.01 | locus YJL095W, strain BCK1, stronger effect = lower value 0.982 and 1.03 | locus YJL115W, strain asf1, stronger effect = lower value 0.988 | locus YJL129C, strain trk1, stronger effect = lower value 0.978 | locus YJL134W, strain LCB3, stronger effect = lower value 0.995 | locus YJL154C, strain vps35, stronger effect = lower value 1 | locus YJL164C, strain tpk1, stronger effect = lower value 1.02 | locus YJL166W, strain qcr8, stronger effect = lower value 0.976 | locus YJL168C, strain set2, stronger effect = lower value 0.992 | locus YJL187C, strain SWE1 (second series), stronger effect = lower value 0.984 | locus YJR043C, strain POL32, stronger effect = lower value 1 | locus YJR066W, strain TOR1, stronger effect = lower value 0.976
